Screening results (PubChem BioAssay)
A selection: hits, their analogues and other compounds. The true share with any hit is near 3%.
p53null 39C kill: kills p53 null cells at the nonpermissive temperature. H1299 p53-null (neo) cells, 39C, ATPlite viability, 24 h. Potency, µM (highest dose often 46.1 µM), without a hit: top-dose activity, negative = cell killing, actives largely listed as cytotoxic. 0.97% of 55,000 active;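 note: 0% = DMSO only and -100% = full killing by 100 µM tamoxifen; nearly all actives have a fitted effect of over 50% in size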
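ATP-luminescence viability readout (ATPlite, 20 min RT) after 24 hr compound treatment at 39C of H1299-neo or H1299-p53A138V cells; titration up to 46 uM; normalized to DMSO and 100 uM tamoxifen; Hill-fit AC50.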
p53null 32C kill: p53 null cell cytotoxicity, permissive temperature; H1299-neo p53 null cells, ATP luminescence, 24 h, 32C; 0.62% of 55,000 active; Potency, µM (series often up to 46.1 µM), for inactives: top-dose activity change, negative = cytotoxicity, most hits filed as cytotoxic;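 note: 0% = DMSO only and -100% = full killing by 100 µM tamoxifen; nearly all actives have a fitted effect of over 55% in size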
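Luminescent ATP readout gave cell viability of p53-null H1299-neo cells after a 24 h compound exposure at the permissive 32C. Titrations ran up to 46 uM, and AC50s were fitted with the standard Hill equation.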
GALC G270D act: enhancers of human galactocerebrosidase G270D mutant activity in cells; P54803; 0.1% of 45,000 active; Potency, µM (series often up to 57.5 µM), actives largely listed as activators; 145M-Twi-hGALC-G270D cells (Twitcher mouse brain line with human GALC G270D), HMU-beta-Gal fluorescence, 48 h; note: 0% is about no effect; nearly all actives have a fitted effect of over 65% in size
Target sequence (P54803 whole entry G286D): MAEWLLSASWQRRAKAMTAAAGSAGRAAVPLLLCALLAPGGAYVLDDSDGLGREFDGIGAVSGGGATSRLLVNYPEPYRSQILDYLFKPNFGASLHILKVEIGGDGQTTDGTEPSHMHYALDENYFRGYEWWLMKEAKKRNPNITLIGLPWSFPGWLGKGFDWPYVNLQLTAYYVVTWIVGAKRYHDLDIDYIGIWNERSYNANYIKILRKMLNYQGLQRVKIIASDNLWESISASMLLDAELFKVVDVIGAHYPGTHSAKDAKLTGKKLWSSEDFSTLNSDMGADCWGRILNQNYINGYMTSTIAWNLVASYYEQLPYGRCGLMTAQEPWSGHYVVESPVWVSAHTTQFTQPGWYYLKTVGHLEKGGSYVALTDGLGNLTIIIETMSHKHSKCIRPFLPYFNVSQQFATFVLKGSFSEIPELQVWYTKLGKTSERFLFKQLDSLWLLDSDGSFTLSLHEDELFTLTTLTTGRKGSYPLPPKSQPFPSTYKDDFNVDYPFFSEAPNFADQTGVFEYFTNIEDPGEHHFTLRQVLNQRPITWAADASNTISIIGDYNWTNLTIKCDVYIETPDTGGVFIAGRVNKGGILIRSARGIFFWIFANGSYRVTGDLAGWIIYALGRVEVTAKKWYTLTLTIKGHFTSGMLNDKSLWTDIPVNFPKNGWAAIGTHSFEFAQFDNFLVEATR
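Brain-derived Twitcher mouse 145M-Twi cells stably expressing human GALC-G270D or wild-type GALC, treated live, then residual GALC activity read by fluorescence of HMU-b-Gal substrate (0.1 mM final) in citrate-phosphate buffer pH 5.2 with sodium taurocholate. Signal increase indicates enhancement.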
S16 F2sN tox: toxic to S16 Pmp22-F2sN Schwann cells; S16 Pmp22-F2sN Schwann cells viability, CellTiter-Glo, 24 h; Potency, µM (top dose mostly 57.5 µM), for the others: top-dose activity change, negative = cytotoxicity, usual class: cytotoxic; 0.48% of 43,000 active; note: % is set by controls: 0 for no effect and ±100 for the full control effect; nearly all actives have a fitted effect of over 65% in size
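S16 Schwann cells carrying the Pmp22-F2sN reporter, seeded in 1536-well format, were exposed to library compounds for 24 h at 37C. Viability was read as CellTiter-Glo luminescence after 15 min at room temperature.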
PMP22 txn prim: PMP22 gene transcription modulation; S16 Pmp22-F2sN Schwann cells (luciferase reporters placed in the Pmp22 gene), FLuc/NLuc coincidence luminescence, 24 h; 2% of 43,000 active; Potency, µM (top dose mostly 57.5 µM), without a hit: top-dose activity change, negative = inhibition, usual class: inhibitors; active = clear falling dose curves in both reporters; inconclusive = both reporters move, but less clearly or upward; inactive = either reporter flat; the % is the NLuc reporter signal; note: % is set by controls: 0 for no effect and ±100 for the full control effect
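Rat S16 Pmp22-F2sN cells, 500-1,000/well in phenol red-free DMEM + 10% FBS, compound-treated 24 h (37C, 5% CO2). Luminescence: FLuc read, Stop&Glo added, NLuc read.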
pS6 MEF inh: mTORC1 pathway inhibition measured by phospho-rpS6; Tsc2-/- p53-/- MEF, phospho-rpS6 immunofluorescence/PI, 24 h; Potency, µM (doses to about 38.3 µM), inactives show top-dose activity change, negative = inhibition, usual class: inhibitors; 0.78% of 44,000 active; AID 493208;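 note: plate controls were DMSO for no effect and rapamycin for full effect; nearly all actives have a fitted effect of over 50% in size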
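Readout is phospho-S6 Alexa 488 signal normalized to PI per well, reported as % active cells with thresholds set from rapamycin (7.5 nM) and DMSO controls. Cells: Tsc2-/-, p53-/- MEFs, 24 hrs compound at 37 C; PI cell number serves as viability.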
* = called active by the depositor; i = inactive; u = inconclusive; x = no result given. Unless noted, calls come from the whole dose curve; as a rule, active = well fitted curve in the direction sought with a large enough effect; inconclusive = small, poorly fitted or top-dose-only effect, or another doubt; inactive = no such curve, though single readings can be large; an effect the other way counts as inactive or inconclusive. Potency is the fitted concentration of half-maximal effect.

SMILES | p53null 39C kill | p53null 32C kill | GALC G270D act | S16 F2sN tox | PMP22 txn prim | pS6 MEF inh
CCCNC(=O)c1cnn(-c2ccc(C)c(C)c2)c1C1CCN(C(=O)OC(C)(C)C)CC1 | -0.7% | 6.3% | i | -1.8% | -8.1% | -9.2%
Cc1oc(-c2nc3ccccc3n2C)cc1C(=O)c1ccccc1 | 11.2µM* | 6.31µM* | x | x | x | x
COC(=O)c1ccccc1NC(=O)CSc1nc(-c2ccccc2)cc(C(F)(F)F)n1 | 3.0% | 10.4% | 10µM* | -2.2% | -12.9% | -3.5%
O=C(/C(C=Nc1ccc(F)cc1)=C(/O)c1ccco1)C(F)(F)F | u | 7.94µM* | x | x | x | x
CCCN(CCC)CCCNC(=O)c1cc2c(-c3ccc(Cl)cc3)nn(C)c2s1 | 15.8µM* | 2.8% | i | u | u | 13.1µM*
Cc1nnc(NC(=O)C(=O)c2cc(C)n(-c3ccc(C)c(C)c3)c2C)s1 | -0.1% | 2.8% | i | u | 2.89µM* | 0.8%
COC(=O)c1ccc(-c2nc3cc(N)ccc3o2)cc1 | -14.5% | u | x | x | x | x
Cc1ccc(-c2cc(C(=O)N3CCN(c4ccccc4)CC3)c3ccccc3n2)cc1C | u | 12.6µM* | i | -18.3% | u | u
O=C(NCc1cccs1)c1ccc(CSc2nc3cccnc3n2Cc2ccccc2)cc1 | -17.1% | 1.3% | i | u | -27.4% | -4.9%
O=S(=O)(Nc1ccc(OC(F)(F)F)cc1)c1ccc(N2CCCCS2(=O)=O)cc1 | 1.4% | 19.5% | i | -11.8% | -8.1% | 5.7%
COc1cccc(C(=O)NC2CC(=O)N(c3ccc4c(c3)OCCO4)C2)c1OC (stereo not drawn) | 7.2% | -1.8% | i | 13.1% | -28.1% | -8.2%
CCOC(=O)c1ccccc1NC(=O)CN(c1cccc(C)c1C)S(=O)(=O)c1ccccc1 | 18.6% | -2.1% | i | -3.8% | u | -10.6%
Cc1ccc(C2=CC(c3ccccc3F)n3c(nc4ccccc43)N2)cc1C (stereo not drawn) | u | 12.6µM* | i | u | u | -0.7%
CCOc1ccc(C2=C(C(=O)CC)Sc3nncn3N2C(=O)CC)cc1 | u | 12.6µM* | i | u | u | u
Cc1ccc(NC(=O)c2ccccc2O)cc1 | 10µM* | 12.6µM* | x | x | x | x
Oc1ccc(NCc2ccccc2OCc2ccccc2)cc1 | u | -16.9% | i | 20µM* | 7.27µM* | u
CCn1c(=O)c(C(=O)Nc2ccc(C(C)=O)cc2)nc2ccccc21 | 10µM* | 10µM* | i | -5.7% | 3.6% | -1.5%
CCOC(=O)N1CCc2c(sc(NCc3ccc(N(C)C)cc3)c2C(=O)Nc2ccccc2OCC)C1 | 26.3% | 22.4% | i | u | u | -26.6%
COc1ccc(C(=O)Nc2nc3c(s2)Cc2c(Br)ccc(OC)c2-3)cc1OC | -14.5% | -5.3% | i | u | u | -2.2%
CC(CNc1nc2ccccc2c2nc(-c3ccccc3)nn12)c1ccccc1 (stereo not drawn) | 3.7% | 2.0% | 25.1µM* | 24.7% | 10.7% | -2.9%
C#CCn1c(=NC(=O)c2ccc3c(c2)OCCO3)sc2cc(OC)c(OC)cc21 | -14.7% | 5.6% | i | 2.9% | u | 14.2%
CCCN(C(=O)c1cn(C)c(=O)c2cc(OC)c(OC)cc12)c1ccc(CC)cc1 | -0.7% | 4.2% | i | -15.2% | -14.1% | u
CCCC1=Nc2cc(C(=O)NCC(C)c3ccccc3)ccc2Sc2ccccc21 (stereo not drawn) | 13.5% | 30.3% | i | -5.1% | u | -26.7%
COc1ccc(-n2ncc3c(NC(C)(C)CO)ncnc32)cc1 | u | 12.6µM* | i | 9.4% | 14.8% | 6.3%
